# Results as given in ChEMBL document CHEMBL2218924, “A broad activity screen in support of a chemogenomic map for kinase signalling research and drug discovery” (Biochem J, 2013).
# How the values were obtained:
# [1] = biological target: T1, MAP kinase-activated protein kinase 5 (Homo sapiens) (UniProt Q8IW41); conditions: at 1 µM
# T1 sequence (whole entry): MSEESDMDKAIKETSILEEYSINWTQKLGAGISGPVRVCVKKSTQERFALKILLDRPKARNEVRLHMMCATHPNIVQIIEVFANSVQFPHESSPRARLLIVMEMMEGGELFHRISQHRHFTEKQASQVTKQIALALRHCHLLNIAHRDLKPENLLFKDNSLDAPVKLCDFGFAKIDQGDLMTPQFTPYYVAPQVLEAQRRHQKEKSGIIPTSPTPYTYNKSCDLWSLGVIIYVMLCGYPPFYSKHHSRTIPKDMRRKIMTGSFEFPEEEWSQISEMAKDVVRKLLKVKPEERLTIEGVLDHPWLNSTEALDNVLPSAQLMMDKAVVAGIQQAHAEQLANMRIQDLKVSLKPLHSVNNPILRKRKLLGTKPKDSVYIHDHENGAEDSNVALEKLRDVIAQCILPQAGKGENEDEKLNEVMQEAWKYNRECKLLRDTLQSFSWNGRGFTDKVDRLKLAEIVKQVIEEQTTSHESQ
# [2] = biological target: T1, MAP kinase-activated protein kinase 5 (Homo sapiens); conditions: at 10 µM
# [3] = biological target: T2, Phosphorylase b kinase gamma catalytic chain, liver/testis isoform (Homo sapiens) (UniProt P15735); conditions: at 1 µM
# T2 sequence (whole entry): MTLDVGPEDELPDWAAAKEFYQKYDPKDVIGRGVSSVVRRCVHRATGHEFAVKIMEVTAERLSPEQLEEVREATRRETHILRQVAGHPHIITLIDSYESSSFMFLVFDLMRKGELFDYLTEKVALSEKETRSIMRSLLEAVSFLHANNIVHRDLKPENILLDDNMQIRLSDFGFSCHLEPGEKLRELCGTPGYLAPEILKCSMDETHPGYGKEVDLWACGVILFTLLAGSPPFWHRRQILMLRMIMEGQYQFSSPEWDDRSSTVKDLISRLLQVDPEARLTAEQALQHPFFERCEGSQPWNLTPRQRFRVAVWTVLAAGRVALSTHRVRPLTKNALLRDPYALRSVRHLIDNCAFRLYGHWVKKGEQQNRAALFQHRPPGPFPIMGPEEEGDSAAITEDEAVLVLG
# [4] = biological target: T2, Phosphorylase b kinase gamma catalytic chain, liver/testis isoform (Homo sapiens); conditions: at 10 µM
# [5] = biological target: Serine/threonine-protein kinase pim-1 (Homo sapiens) (UniProt P11309); conditions: at 1 µM
# Sequence of Serine/threonine-protein kinase pim-1 (Homo sapiens) (P11309 whole entry, looked up): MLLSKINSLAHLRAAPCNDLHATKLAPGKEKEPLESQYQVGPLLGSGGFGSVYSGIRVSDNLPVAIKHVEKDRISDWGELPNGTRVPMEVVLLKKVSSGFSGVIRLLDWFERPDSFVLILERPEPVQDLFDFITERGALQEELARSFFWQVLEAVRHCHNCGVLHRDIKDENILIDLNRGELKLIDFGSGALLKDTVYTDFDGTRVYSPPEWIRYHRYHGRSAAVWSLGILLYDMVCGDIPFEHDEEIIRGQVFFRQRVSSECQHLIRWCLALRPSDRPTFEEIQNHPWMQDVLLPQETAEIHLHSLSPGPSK
# [6] = biological target: Serine/threonine-protein kinase pim-1 (Homo sapiens) (UniProt P11309); conditions: at 10 µM
# [7] = biological target: Serine/threonine-protein kinase pim-2 (Homo sapiens) (UniProt Q9P1W9); conditions: at 10 µM
# Sequence of Serine/threonine-protein kinase pim-2 (Homo sapiens) (Q9P1W9 whole entry, looked up): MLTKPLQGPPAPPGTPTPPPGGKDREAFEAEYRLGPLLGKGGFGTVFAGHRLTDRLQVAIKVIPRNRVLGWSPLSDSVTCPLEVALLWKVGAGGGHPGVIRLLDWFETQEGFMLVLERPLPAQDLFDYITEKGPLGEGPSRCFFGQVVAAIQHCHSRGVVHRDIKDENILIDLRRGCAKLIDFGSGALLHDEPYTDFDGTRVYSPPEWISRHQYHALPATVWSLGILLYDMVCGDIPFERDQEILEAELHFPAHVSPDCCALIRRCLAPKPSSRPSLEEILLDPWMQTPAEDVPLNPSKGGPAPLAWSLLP
# [8] = biological target: Serine/threonine-protein kinase PLK1 (Homo sapiens) (UniProt P53350); conditions: at 1 µM
# Sequence of Serine/threonine-protein kinase PLK1 (Homo sapiens) (P53350 whole entry): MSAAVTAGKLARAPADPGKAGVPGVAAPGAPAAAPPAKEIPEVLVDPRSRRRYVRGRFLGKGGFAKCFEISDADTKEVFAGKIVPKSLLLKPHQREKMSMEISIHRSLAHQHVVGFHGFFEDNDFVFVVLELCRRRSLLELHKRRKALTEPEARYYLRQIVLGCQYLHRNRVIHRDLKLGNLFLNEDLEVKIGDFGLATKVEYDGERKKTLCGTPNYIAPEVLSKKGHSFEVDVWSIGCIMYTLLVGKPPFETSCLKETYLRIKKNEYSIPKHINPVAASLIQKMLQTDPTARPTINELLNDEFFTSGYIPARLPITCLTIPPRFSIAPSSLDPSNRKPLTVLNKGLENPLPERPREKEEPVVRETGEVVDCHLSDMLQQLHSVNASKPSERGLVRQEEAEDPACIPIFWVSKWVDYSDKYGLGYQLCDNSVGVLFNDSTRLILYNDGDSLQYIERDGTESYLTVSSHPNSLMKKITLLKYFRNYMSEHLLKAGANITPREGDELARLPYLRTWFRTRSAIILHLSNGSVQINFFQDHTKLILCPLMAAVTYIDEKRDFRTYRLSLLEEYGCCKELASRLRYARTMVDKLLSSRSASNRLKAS
# [9] = biological target: Serine/threonine-protein kinase PLK1 (Homo sapiens) (UniProt P53350); conditions: at 10 µM
# [10] = biological target: Serine/threonine-protein kinase N2 (Homo sapiens) (UniProt Q16513); conditions: at 10 µM
# Sequence of Serine/threonine-protein kinase N2 (Homo sapiens) (Q16513 whole entry, looked up): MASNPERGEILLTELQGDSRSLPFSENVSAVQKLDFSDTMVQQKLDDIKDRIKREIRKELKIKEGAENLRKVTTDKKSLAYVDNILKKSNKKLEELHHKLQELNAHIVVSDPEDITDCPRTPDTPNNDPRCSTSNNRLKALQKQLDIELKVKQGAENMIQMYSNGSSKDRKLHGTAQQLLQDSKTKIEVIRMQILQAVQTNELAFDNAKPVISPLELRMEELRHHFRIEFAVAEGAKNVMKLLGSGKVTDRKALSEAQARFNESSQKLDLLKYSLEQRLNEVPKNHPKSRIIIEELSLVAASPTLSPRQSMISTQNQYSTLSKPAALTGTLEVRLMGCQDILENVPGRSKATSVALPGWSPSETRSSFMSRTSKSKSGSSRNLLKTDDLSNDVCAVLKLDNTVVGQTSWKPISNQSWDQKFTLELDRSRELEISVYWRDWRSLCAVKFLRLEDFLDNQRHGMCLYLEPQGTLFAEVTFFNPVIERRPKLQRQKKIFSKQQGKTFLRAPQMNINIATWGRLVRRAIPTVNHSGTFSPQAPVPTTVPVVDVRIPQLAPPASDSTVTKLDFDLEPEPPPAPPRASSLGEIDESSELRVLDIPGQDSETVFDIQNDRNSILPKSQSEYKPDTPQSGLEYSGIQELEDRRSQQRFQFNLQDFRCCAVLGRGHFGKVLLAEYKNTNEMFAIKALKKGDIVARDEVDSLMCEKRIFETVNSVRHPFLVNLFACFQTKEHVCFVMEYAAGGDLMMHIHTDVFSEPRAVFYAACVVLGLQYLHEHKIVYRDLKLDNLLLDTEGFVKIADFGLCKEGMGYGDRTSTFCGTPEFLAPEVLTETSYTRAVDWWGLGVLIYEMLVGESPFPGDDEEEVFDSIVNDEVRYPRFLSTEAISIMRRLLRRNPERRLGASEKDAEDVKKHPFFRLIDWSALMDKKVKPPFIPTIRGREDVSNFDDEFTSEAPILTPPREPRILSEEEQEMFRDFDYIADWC
# [11] = biological target: Serine/threonine-protein kinase pim-2 (Homo sapiens) (UniProt Q9P1W9); conditions: at 1 µM
# [12] = biological target: T3, cGMP-dependent protein kinase 1 (Homo sapiens) (UniProt Q13976); conditions: at 1 µM
# T3 sequence (whole entry): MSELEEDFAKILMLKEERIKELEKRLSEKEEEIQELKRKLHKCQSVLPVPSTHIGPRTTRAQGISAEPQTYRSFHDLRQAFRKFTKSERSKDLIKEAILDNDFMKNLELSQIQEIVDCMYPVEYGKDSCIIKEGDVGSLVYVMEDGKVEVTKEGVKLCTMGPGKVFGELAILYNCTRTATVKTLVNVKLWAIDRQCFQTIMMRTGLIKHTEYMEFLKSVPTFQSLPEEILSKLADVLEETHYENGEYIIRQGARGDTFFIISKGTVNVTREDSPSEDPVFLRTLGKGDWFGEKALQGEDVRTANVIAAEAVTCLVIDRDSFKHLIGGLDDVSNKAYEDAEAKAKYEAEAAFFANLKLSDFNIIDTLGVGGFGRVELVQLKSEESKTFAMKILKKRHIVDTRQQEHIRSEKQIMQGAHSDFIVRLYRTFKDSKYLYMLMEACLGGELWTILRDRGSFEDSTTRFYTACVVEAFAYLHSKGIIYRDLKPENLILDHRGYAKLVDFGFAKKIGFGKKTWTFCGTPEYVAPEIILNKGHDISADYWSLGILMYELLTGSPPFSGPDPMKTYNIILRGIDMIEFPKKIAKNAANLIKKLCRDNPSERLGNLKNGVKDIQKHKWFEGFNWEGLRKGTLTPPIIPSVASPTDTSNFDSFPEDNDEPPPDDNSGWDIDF
# [13] = biological target: T3, cGMP-dependent protein kinase 1 (Homo sapiens); conditions: at 10 µM
# [14] = biological target: Tyrosine-protein kinase FRK (Homo sapiens) (UniProt P42685); conditions: at 1 µM
# Sequence of Tyrosine-protein kinase FRK (Homo sapiens) (P42685 whole entry): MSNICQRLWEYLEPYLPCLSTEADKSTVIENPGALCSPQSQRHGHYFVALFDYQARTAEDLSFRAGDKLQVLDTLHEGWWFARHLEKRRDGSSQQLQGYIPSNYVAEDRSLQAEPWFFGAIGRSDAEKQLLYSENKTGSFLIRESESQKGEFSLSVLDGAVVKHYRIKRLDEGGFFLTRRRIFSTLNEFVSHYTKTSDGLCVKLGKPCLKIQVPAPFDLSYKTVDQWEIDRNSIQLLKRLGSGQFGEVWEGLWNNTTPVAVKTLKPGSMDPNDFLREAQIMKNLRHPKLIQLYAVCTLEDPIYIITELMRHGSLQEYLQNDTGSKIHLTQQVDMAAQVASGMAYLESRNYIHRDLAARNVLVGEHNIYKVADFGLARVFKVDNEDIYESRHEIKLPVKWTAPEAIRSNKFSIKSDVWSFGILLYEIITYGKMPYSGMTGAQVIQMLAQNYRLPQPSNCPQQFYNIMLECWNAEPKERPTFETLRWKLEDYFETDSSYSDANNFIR
# [15] = biological target: Tyrosine-protein kinase FRK (Homo sapiens) (UniProt P42685); conditions: at 10 µM
# [16] = biological target: Serine/threonine-protein kinase pim-3 (Homo sapiens) (UniProt Q86V86); conditions: at 1 µM
# [17] = biological target: Serine/threonine-protein kinase pim-3 (Homo sapiens) (UniProt Q86V86); conditions: at 10 µM
# [18] = biological target: Serine/threonine-protein kinase N2 (Homo sapiens) (UniProt Q16513); conditions: at 1 µM
compound,measurement,setting,value
NCCNc1ncc(C(N)=O)c(Nc2cccc(C(F)(F)F)c2)n1,residual activity,[1],42%
same,residual activity,[2],11%
same,residual activity,[3],64%
same,residual activity,[4],22%
same,residual activity,[5],82%
same,residual activity,[6],38%
same,residual activity,[7],60%
same,residual activity,[8],100%
same,residual activity,[9],73%
COc1ccc(CNC(=O)Nc2ncc([N+](=O)[O-])s2)cc1,residual activity,[10],81%
same,residual activity,[3],122%
same,residual activity,[4],107%
same,residual activity,[5],116%
same,residual activity,[6],109%
same,residual activity,[11],134%
same,residual activity,[7],135%
same,residual activity,[8],64%
same,residual activity,[9],76%
N#Cc1c(NC(=O)c2cccc3ccccc23)sc2c1CCCC2,residual activity,[12],96%
same,residual activity,[13],87%
same,residual activity,[1],87%
same,residual activity,[2],93%
same,residual activity,[14],88%
same,residual activity,[15],100%
same,residual activity,[6],77%
same,residual activity,[16],88%
same,residual activity,[17],85%
same,residual activity,[8],94%
same,residual activity,[9],78%
COc1ccc(COc2ccc(Cc3cnc(N)nc3N)cc2OC)cc1,residual activity,[7],115%
same,residual activity,[8],80%
same,residual activity,[9],71%
CC(C)N(CCC(=O)c1ccc2ccccc2c1)Cc1ccccc1,residual activity,[1],82%
same,residual activity,[2],72%
same,residual activity,[4],80%
same,residual activity,[7],127%
same,residual activity,[8],69%
same,residual activity,[9],64%
Cn1c2ccccc2c2c3c(c4c5ccccc5n(CCC#N)c4c21)CNC3=O,residual activity,[18],11%
same,residual activity,[10],10%
same,residual activity,[14],42%
same,residual activity,[15],33%
same,residual activity,[3],1%
same,residual activity,[4],2%
same,residual activity,[5],18%
same,residual activity,[6],22%
same,residual activity,[11],25%
same,residual activity,[7],40%
same,residual activity,[16],58%
same,residual activity,[9],66%
CCCCc1c(-c2ccc(O)cc2)[nH]c2nccnc12,residual activity,[18],87%
same,residual activity,[10],85%
same,residual activity,[14],59%
same,residual activity,[15],25%
same,residual activity,[11],140%
same,residual activity,[8],82%
same,residual activity,[9],87%
O=C1Cc2c([nH]c3ccc([N+](=O)[O-])cc23)-c2ccccc2N1,residual activity,[1],80%
same,residual activity,[2],81%
same,residual activity,[14],67%
same,residual activity,[15],46%
same,residual activity,[11],119%
same,residual activity,[7],117%
same,residual activity,[8],105%
same,residual activity,[9],100%
NC(=O)c1ccc(-c2nc(-c3ccc4c(c3)OCCO4)c(-c3ccccn3)[nH]2)cc1,residual activity,[13],63%
same,residual activity,[2],89%
same,residual activity,[18],120%
same,residual activity,[10],98%
same,residual activity,[14],98%
same,residual activity,[15],89%
same,residual activity,[3],90%
same,residual activity,[4],93%
same,residual activity,[16],96%
same,residual activity,[17],97%
same,residual activity,[8],81%
same,residual activity,[9],71%
CCOC(=O)c1c(C)[nH]c(/C=C2\C(=O)Nc3ccccc32)c1C,residual activity,[1],88%
same,residual activity,[2],81%
same,residual activity,[3],87%
same,residual activity,[4],92%
same,residual activity,[5],72%
same,residual activity,[9],74%
O=C(c1ccccc1)c1ccc(N2CCOCC2)cc1O,residual activity,[12],93%
same,residual activity,[13],80%
same,residual activity,[1],99%
same,residual activity,[2],74%
same,residual activity,[10],129%
same,residual activity,[14],89%
same,residual activity,[15],96%
same,residual activity,[3],84%
same,residual activity,[4],113%
same,residual activity,[5],76%
same,residual activity,[6],81%
same,residual activity,[8],93%
same,residual activity,[9],75%
